Bioassay records as filed in PubChem.
sEH inh: soluble epoxide hydrolase inhibitors, primary screen, biochemical, human sEH; recombinant human sEH enzymatic activity assay; actives 0.34% (n = 91,000); inhibition, % at 2 µM; in the data active = inhibition above about 80%
Target sequence (P34913 whole entry, looked up): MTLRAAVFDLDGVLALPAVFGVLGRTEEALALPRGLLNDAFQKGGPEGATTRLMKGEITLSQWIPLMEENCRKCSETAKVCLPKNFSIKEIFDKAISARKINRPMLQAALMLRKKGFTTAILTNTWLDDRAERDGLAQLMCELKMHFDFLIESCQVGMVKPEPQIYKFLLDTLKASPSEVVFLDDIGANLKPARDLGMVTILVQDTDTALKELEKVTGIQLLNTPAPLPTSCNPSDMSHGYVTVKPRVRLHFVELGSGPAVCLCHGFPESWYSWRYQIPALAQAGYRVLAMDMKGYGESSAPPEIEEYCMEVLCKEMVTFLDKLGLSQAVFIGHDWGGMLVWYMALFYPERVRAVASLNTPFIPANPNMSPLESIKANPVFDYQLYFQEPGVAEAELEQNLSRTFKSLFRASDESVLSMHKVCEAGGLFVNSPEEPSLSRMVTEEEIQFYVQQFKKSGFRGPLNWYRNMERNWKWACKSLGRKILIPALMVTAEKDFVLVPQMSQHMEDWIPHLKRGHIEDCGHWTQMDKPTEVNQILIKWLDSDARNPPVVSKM
CYP2C19 inhib: blockers of cytochrome P450 2C19 activity – biochemical, luminescence, ADME assay, primary screen. P33261. CYP2C19 Supersomes, luciferin-H EGE luminescence, 30 min. inhibition, % at 5 µM. actives 21% (n = 96,000). AID 778, 2007;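 active = CYP2C19 inhibition above a set limit at 5 µM in the primary screen, cut at about 50% in these data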
CYP2C9 inh: blockers of cytochrome P450 2C9 activity – biochemical, luminescence, ADME assay, primary screen; P11712; CYP2C9 Supersomes, luciferin-H conversion; inhibition, % at 5 µM; actives 20% (n = 96,000); AID 777, 2007;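 active = blocking of liver enzyme CYP2C9 beyond about 50% at 5 µM, limit read from the data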
sEH act: soluble epoxide hydrolase activators, primary screen, biochemical, human sEH | purified human sEH enzymatic activity, activator screen | activation, % at 2 µM | actives 0.04% (n = 91,000) | AID 717, 2007; in the data active = activation above about 37%
CYP2C19 activ: human CYP2C19 activators, primary screen, biochemical, luminescence | 96,000 tested, under 10 active | AID 1025, 2008 | activation factor at 5 µM | recombinant CYP2C19, luciferin-H EGE luminescence; stronger effect = higher value; 0 = fully inhibited enzyme, 1 = untreated enzyme;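 active = activation factor of at least 2 at 5 µM in the primary screen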
CYP2C9 activ: human CYP2C9 activators, primary screen, biochemical, luminescence. Cytochrome P450 2C9 (Homo sapiens), P11712. recombinant CYP2C9, luciferin-H conversion; stronger effect = higher value; factor 1 = untreated enzyme, 0 = blocked. activation factor at 5 µM. actives 1.4% (n = 96,000). AID 1024, 2008;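 active = activation factor of 2 or more for CYP2C9 at a 5 µM dose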
A number is an active result; - = inactive; . = no result shown. In the library only some 27% were active in any assay of this set; here they are far more common.

SMILES	sEH inh	CYP2C19 inhib	CYP2C9 inh	sEH act	CYP2C19 activ	CYP2C9 activ
O=C1c2ccccc2C(Nc2ccc3c(c2)OCCO3)N1Cc1ccccc1 (stereo not drawn)	-	98.6	98.3	-	-	-
Cc1cc(C)c(S(=O)(=O)Nc2ccc(O)cc2)cc1C	-	97.0	-	-	-	-
O=C(OCc1cc2ccccc2[nH]c1=O)C1CCCCC1	-	89	96	-	-	-
CCOC(=O)N1CCN(CC(O)COC2CC(C)CCC2C(C)C)CC1 (stereo not drawn)	-	57	-	-	-	-
COc1ccc(C2CC(=O)N3C(=C2C#N)SCC3(O)c2ccccc2)cc1 (stereo not drawn)	.	83.9	99.5	.	-	-
CCSc1nnc(NC(=O)c2ccccn2)s1	.	-	-	.	-	-
Nc1nc(SCc2c(F)cccc2Cl)[nH]c(=O)c1-c1ccccc1	-	-	-	-	-	-
CSc1ccccc1NC(=O)c1ccncc1	-	66	-	-	-	-
CCC(C)(C)n1nnnc1CN(Cc1cc2cc(OC)c(OC)cc2[nH]c1=O)C1CCCC1	-	-	-	-	-	-
COc1ccc(-n2cnc3cc(NCc4cccs4)ccc32)cc1	-	-	-	-	-	-
CC(C)OC(=O)c1nnn(-c2nonc2N)c1CSc1ccccn1	-	74	57	-	-	-
Cc1ccc(S(=O)(=O)N(CC(=O)N2CCN(c3ccc(F)cc3)CC2)C2CCCCC2)cc1	-	-	51.5	-	-	-
CC(=O)NCc1nc2ccccc2n1C(C)C	-	-	-	-	-	-
C/C(Cl)=C\CNC(C)c1ccccc1 (stereo not drawn)	.	55	-	.	-	-
C(=C\c1ccccc1)/CSc1nnc(-c2ccccc2)n1Cc1ccco1	-	-	-	-	-	-
CC(C)N=C(NC#N)SCc1ccccc1F	-	85	-	-	-	-
O=C(O)c1sccc1SCc1ccc(Cl)cc1Cl	-	-	54	-	-	-
COc1ccccc1C1SCCN1S(C)(=O)=O (stereo not drawn)	-	57	-	-	-	-
Cc1ccccc1Nc1c([N+](=O)[O-])ccc2c1=NC1(CCCCC1)N=2	-	-	-	-	-	-
COc1nc(N)c(S(=O)(=O)c2ccccc2C)cc1C#N	-	78	-	-	-	-
Cc1cc(C)n(CCCNC(=O)c2ccc3c(c2)NC(=O)CS3)n1	-	-	-	-	-	-
O=C(CN1CCN(Cc2ccc3c(c2)OCO3)CC1)Nc1ccc2c(c1)OCCO2	-	-	-	-	-	-
CCCC1(CCC)NC(=O)N(CC(=O)Nc2ccccc2OC)C1=O	-	-	-	-	-	-
COc1cccc(-c2nnc(SCc3ccc(C#N)cc3)n2Cc2ccco2)c1	-	91	95	-	-	-
COCCNC(=O)c1cc(-c2ccc(Cl)c(Cl)c2)on1	.	-	-	.	-	-
SMILES	sEH inh	CYP2C19 inhib	CYP2C9 inh	sEH act	CYP2C19 activ	CYP2C9 activ
c1ccc2c(-c3nc(-c4ccncc4)no3)cccc2c1	-	89	-	-	-	-
C=CCc1cc(C)ccc1OCCn1ccnc1	-	96	95	-	-	-
CC1=NC(Nc2nc(C)c3ccccc3n2)=NC(C)(C)C1	-	-	-	-	-	-
CCOc1cc(-c2cn(S(=O)(=O)c3cccc4nsnc34)nc2N)cc(OCC)c1OCC	-	-	-	-	-	-
Cc1cc(C)cc(NC(=O)Cn2cc3c(n2)CCCCC3)c1	.	-	-	.	-	-
O=C(OCc1c(Cl)cccc1Cl)c1ccccn1	-	-	-	-	-	-
COC(=O)C1=C(C)NC(C)=C(C(=O)OC)C1C(=O)OCCN1C(=O)c2ccccc2C1=O	-	80.2	70.8	-	-	-
Cn1c(=O)[nH]c(=O)c2c1nc(Sc1ncccn1)n2CCCc1ccccc1	-	-	-	-	-	-
COc1ccc(C(=O)N2CCSC2=S)cc1OC	-	-	-	-	-	2.1
COc1cccc(NS(=O)(=O)c2cc(C)sc2C)c1	-	.	.	-	.	.
c1ccc(CSc2nnc(NC3=NCCCCC3)s2)cc1	-	68	-	-	-	-
CN1CCN(S(=O)(=O)c2cccc(S(=O)(=O)c3ccc(Cl)cc3)c2)CC1	-	-	-	-	-	2.1
CC1(C)CC(=O)C(Sc2nnc(-c3ccc(O)cc3)n2CC2CCCO2)C(=O)C1 (stereo not drawn)	-	-	-	-	-	-
CCOC(=O)C1=C(C)NC(=O)NC1c1ccc2c(c1)OCCO2 (stereo not drawn)	-	-	-	-	-	-
Cc1ccc(CSc2nnc(-c3ccncc3)n2C)cc1	-	73.4	-	-	-	-
Cc1cccc(C)c1OCc1nnc(SCC(=O)NCc2ccccc2)o1	-	-	-	-	-	-
Cc1nn(-c2ccccc2)c(Cl)c1C(=O)Nc1nnc(C2CCCC2)s1	.	-	94	.	-	-
Cc1noc(C)c1COc1cccc(C(=O)NCc2cccc(Cl)c2)c1	-	-	51.5	-	-	-
Cc1onc(-c2c(F)cccc2Cl)c1C(=O)N1CCN(S(C)(=O)=O)CC1	-	-	-	-	-	-
COc1ccc(NC(=O)c2oc3ccccc3c2NC(=O)c2ccco2)cc1	-	59.8	-	-	-	-
COc1ccc(C(=O)OCC(=O)Nc2ccc(F)c(F)c2F)cc1OC	-	-	-	-	-	-
CCOC(=O)N1CCN(C(=O)c2ccc(N(Cc3ccc(C)cc3)S(C)(=O)=O)cc2)CC1	-	65	86	-	-	-
Cc1ccc(S(=O)(=O)NC(CN2CCOCC2)=NCCNS(=O)(=O)c2ccccc2)cc1	-	-	52	-	-	-
O=C(CSc1ncn[nH]1)Nc1ccccc1C(=O)O	-	-	-	-	-	-
COc1ccc(CCNC(=O)c2nn(C)cc2Cl)cc1	-	70.1	-	-	-	-
Cc1onc(-c2ccccc2Cl)c1C(=O)N1CCc2ccccc2C1	-	54	-	-	-	-
Cc1cc(NC(=O)CSc2nc3c(c(=O)n2-c2ccccc2)SC(C)C3)no1 (stereo not drawn)	.	-	-	.	-	-
Cc1nn(C(=O)CCCC(=O)n2nc(C)c(Cl)c2C)c(C)c1Cl	-	.	.	-	.	.
COc1cc2cc(C(=O)O)n(C)c2c(OC)c1OC	-	-	-	-	-	-
